{"source": "paper PMC4336329", "about": "(PLoS ONE, 2015)", "note": "About 14,000 (4.5%) of roughly 310,000 compounds showed an effect of 50% or more. The effect is printed as a negative number. This excerpt belongs to a sample that is enriched for strong results.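 Also: peak tail current of the secondary pulse compared with the same well before compound.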", "data": [{"molecular_target": "human ether-à-go-go-related gene (hERG) potassium channel (human, UniProt Q12809)", "sequence (Q12809 whole entry, looked up)": "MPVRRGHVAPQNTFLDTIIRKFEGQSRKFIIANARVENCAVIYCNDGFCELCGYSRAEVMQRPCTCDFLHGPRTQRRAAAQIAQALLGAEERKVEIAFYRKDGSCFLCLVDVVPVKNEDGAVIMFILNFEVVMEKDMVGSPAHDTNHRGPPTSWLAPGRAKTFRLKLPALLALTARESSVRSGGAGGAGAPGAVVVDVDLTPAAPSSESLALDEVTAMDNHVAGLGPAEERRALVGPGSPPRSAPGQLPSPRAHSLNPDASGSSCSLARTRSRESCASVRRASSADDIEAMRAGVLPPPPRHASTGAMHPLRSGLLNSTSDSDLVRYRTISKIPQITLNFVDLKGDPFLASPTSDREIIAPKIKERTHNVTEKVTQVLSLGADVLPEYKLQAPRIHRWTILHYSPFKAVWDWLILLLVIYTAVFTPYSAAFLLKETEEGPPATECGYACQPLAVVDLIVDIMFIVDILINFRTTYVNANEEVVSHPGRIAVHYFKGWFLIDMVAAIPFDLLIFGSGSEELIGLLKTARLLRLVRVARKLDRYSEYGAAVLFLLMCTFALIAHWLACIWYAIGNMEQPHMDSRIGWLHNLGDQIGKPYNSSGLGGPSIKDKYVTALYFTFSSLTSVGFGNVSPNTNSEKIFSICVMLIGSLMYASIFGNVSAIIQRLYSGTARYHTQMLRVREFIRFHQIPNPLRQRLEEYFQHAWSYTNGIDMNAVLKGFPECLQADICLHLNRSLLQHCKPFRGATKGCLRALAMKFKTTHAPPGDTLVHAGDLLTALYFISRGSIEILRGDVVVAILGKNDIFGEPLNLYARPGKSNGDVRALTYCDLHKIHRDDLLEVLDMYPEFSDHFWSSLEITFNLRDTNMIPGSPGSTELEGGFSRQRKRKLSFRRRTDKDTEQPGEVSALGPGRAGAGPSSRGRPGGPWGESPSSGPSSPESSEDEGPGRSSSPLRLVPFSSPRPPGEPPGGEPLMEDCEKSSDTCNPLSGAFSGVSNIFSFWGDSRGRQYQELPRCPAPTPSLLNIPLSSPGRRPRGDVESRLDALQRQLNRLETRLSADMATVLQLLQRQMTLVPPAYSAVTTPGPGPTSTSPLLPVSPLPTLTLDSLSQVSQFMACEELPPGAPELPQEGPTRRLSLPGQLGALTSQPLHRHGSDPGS", "assay": "primary screen, population patch clamp on CHO cells stably expressing hERG; higher = less effect of the substance", "units": {"hERG current change (%, negative = inhibition) at 10uM": "%"}, "values": [{"compound": "COc1ccccc1C(=O)Nc1ccnn1C1CCN(C2CCSCC2)CC1", "hERG current change (%, negative = inhibition) at 10uM": -70.9}, {"compound": "CC(C)CN1CCN(Cc2ccc(C#CC(C)(C)O)cc2)CC1CCO", "note": "(stereo not drawn)", "hERG current change (%, negative = inhibition) at 10uM": 8.57}, {"compound": "CCCCCc1ccc(OCCCC[n+]2ccc(C)cc2)c(CCCCC)c1.[Cl-]", "hERG current change (%, negative = inhibition) at 10uM": -77}, {"compound": "COc1ccc(N2CCN(c3nc(Nc4ccc(C)c(F)c4)nc(N4CCCC4)n3)CC2)cc1", "hERG current change (%, negative = inhibition) at 10uM": 8.35}, {"compound": "O=C(/C=C/c1cccc([N+](=O)[O-])c1)NCc1ccco1", "hERG current change (%, negative = inhibition) at 10uM": -33}, {"compound": "Cc1cc(Oc2nnnn2-c2ccccc2)ccc1Cl", "hERG current change (%, negative = inhibition) at 10uM": -15.3}, {"compound": "COc1ccc(S(=O)(=O)N2CCN(CC(=O)Nc3ccccc3Cl)CC2)cc1", "hERG current change (%, negative = inhibition) at 10uM": -1.6}, {"compound": "C/C(O)=C(\\C#N)P(=O)(c1ccccc1)c1ccccc1", "hERG current change (%, negative = inhibition) at 10uM": 11.6}, {"compound": "Cc1ccc(NC(=O)C2CC2c2ccccc2)cc1", "note": "(stereo not drawn)", "hERG current change (%, negative = inhibition) at 10uM": 2.96}, {"compound": "CCN(CC)CC#CCC(C)(c1ccccc1)c1ccccc1.Cl", "hERG current change (%, negative = inhibition) at 10uM": -54.8}, {"compound": "O=C1c2ccccc2-c2c1cccc2C(=O)N1CCCCC1", "hERG current change (%, negative = inhibition) at 10uM": -22.3}, {"compound": "CC1CCN(C(=O)CN2C(=O)C(=O)N(C)C2=O)c2ccccc2S1", "note": "(stereo not drawn)", "hERG current change (%, negative = inhibition) at 10uM": 5.74}, {"compound": "O=C(c1ccc(Cl)cc1)C1CCCN(Cc2cccc3cccnc23)C1", "note": "(stereo not drawn)", "hERG current change (%, negative = inhibition) at 10uM": -75.9}, {"compound": "COCCNC(=O)CCc1c(C)nc2c(c(C)nn2-c2ccc(C)c(C)c2)c1C", "hERG current change (%, negative = inhibition) at 10uM": -3.85}, {"compound": "COC(=O)c1ccc(CN2CCN(CCCc3ccccc3)C(CCO)C2)cc1", "note": "(stereo not drawn)", "hERG current change (%, negative = inhibition) at 10uM": -64.1}, {"compound": "O=C(Nc1cccc(Cl)c1N1CCCC1)c1ccco1", "hERG current change (%, negative = inhibition) at 10uM": 6.11}, {"compound": "O=C(NC1CCCC1)c1cc(-c2ccc(Cl)cc2Cl)on1", "hERG current change (%, negative = inhibition) at 10uM": 7.16}, {"compound": "COc1cccc(C(=O)NC2CCN(CC(=O)Nc3ccccc3Cl)CC2)c1", "hERG current change (%, negative = inhibition) at 10uM": -55.4}, {"compound": "c1ccc(CCCCN2CCN=C2Nc2ccccc2)cc1", "hERG current change (%, negative = inhibition) at 10uM": -42}, {"compound": "CS(=O)(=O)N(CCc1ccccc1)CC(=O)NCc1ccco1", "hERG current change (%, negative = inhibition) at 10uM": -3.21}, {"compound": "COC(=O)CSc1nc2nc(C)cc(C)n2n1", "hERG current change (%, negative = inhibition) at 10uM": 4.29}, {"compound": "O=C1CC2(CCCC2)Oc2ccc(F)cc21", "hERG current change (%, negative = inhibition) at 10uM": -8.58}, {"compound": "CCCN1Cc2cccc(C(=O)NC(CC(=O)OCC)c3ccc(C)cc3)c2C1=O", "note": "(stereo not drawn)", "hERG current change (%, negative = inhibition) at 10uM": -81.7}, {"compound": "COC(C(=O)Nc1ccnn1C1CCN(Cc2ccc(C)o2)CC1)c1ccccc1", "note": "(stereo not drawn)", "hERG current change (%, negative = inhibition) at 10uM": -2.65}, {"compound": "CCn1c(-c2ccc(Cl)cc2)n[nH]c1=S", "hERG current change (%, negative = inhibition) at 10uM": 13.2}, {"compound": "CS(=O)(=O)NNC(=O)Cn1nnc(-c2cc(C(F)(F)F)cc(C(F)(F)F)c2)n1", "hERG current change (%, negative = inhibition) at 10uM": 19.7}, {"compound": "COc1cc2c(cc1OC)C(C)N(S(=O)(=O)c1ccc(C)cc1)CC2", "note": "(stereo not drawn)", "hERG current change (%, negative = inhibition) at 10uM": -15}, {"compound": "CN1CCN(c2oc(COc3ccc(-c4ccccc4)cc3)nc2C#N)CC1", "hERG current change (%, negative = inhibition) at 10uM": -19}, {"compound": "COc1ccc(CSc2ncn[nH]2)cc1[N+](=O)[O-]", "hERG current change (%, negative = inhibition) at 10uM": 2.83}, {"compound": "COc1ccc(N2CCN(C(=O)C(NC(=O)c3c(F)cccc3F)C(C)C)CC2)cc1", "note": "(stereo not drawn)", "hERG current change (%, negative = inhibition) at 10uM": 10.5}, {"compound": "Cc1cc(NS(=O)(=O)c2ccc(NC(=O)N[C@H](C(=O)O)C(C)C)cc2)no1", "hERG current change (%, negative = inhibition) at 10uM": 29.3}, {"compound": "CCOc1cccc2cc(C(=O)NCc3cccnc3)c(=O)oc12", "hERG current change (%, negative = inhibition) at 10uM": -1.94}, {"compound": "Cc1nc2c(-c3ccccc3)c(C)nn2c(C)c1CCC(=O)N1CCC2(CC1)OCCO2", "hERG current change (%, negative = inhibition) at 10uM": -40.5}, {"compound": "Cc1cccc2cc(CN(Cc3ccccc3)C(=O)N(C)C)c(=O)[nH]c12", "hERG current change (%, negative = inhibition) at 10uM": -11.5}, {"compound": "CCN1CCN(c2nc(-c3ccccc3)c3ccccc3n2)CC1", "hERG current change (%, negative = inhibition) at 10uM": -71.2}, {"compound": "C/C(Cl)=C\\Cn1c(O)c(N=NC(N)=S)c2cc(Br)ccc21", "hERG current change (%, negative = inhibition) at 10uM": 8.96}, {"compound": "CC(=O)N1CCN=C1SCc1ccccc1", "hERG current change (%, negative = inhibition) at 10uM": 19.1}, {"compound": "O=C(c1nc2ccccn2c1CN1CCN(c2ccccc2O)CC1)N1CCCC1", "hERG current change (%, negative = inhibition) at 10uM": 34.7}, {"compound": "CCn1c(/N=C/c2ccccc2NS(=O)(=O)c2ccc(C)cc2)nc2ccccc21", "hERG current change (%, negative = inhibition) at 10uM": -19.8}, {"compound": "CCCCn1c(SCC(=O)N2CCC(C(=O)OCC)CC2)nc2cc(S(N)(=O)=O)ccc21", "hERG current change (%, negative = inhibition) at 10uM": -70.7}, {"compound": "Cc1cccc(C(=O)N/N=C/c2ccc(OC3CSC3)cc2)c1", "hERG current change (%, negative = inhibition) at 10uM": -92.4}, {"compound": "CNc1oc(/C=C/c2ccccc2)nc1C#N", "hERG current change (%, negative = inhibition) at 10uM": 8.33}, {"compound": "Cc1onc(-c2c(F)cccc2Cl)c1C(=O)O/N=C(\\N)c1ccc([N+](=O)[O-])o1", "hERG current change (%, negative = inhibition) at 10uM": -16.8}, {"compound": "CCC(C)(C)n1nnnc1C(C(C)C)N1CCN(C)CC1.Cl", "note": "(stereo not drawn)", "hERG current change (%, negative = inhibition) at 10uM": 6.63}, {"compound": "O=C(c1cccc(C(=O)N2CCN(c3ccccc3F)CC2)n1)N1CCN(c2ccccc2F)CC1", "hERG current change (%, negative = inhibition) at 10uM": -28.3}]}]}
